# Records with an inconclusive call do not appear. A call without a number means that no potency is given here. Activity calls are given as the source filed them. The call rests on the fitted dose curve; in most records, active means well fitted cell-killing curve with a large enough effect; inconclusive means small, poorly fitted or top-dose-only effect; inactive means flat fitted curve, though single readings scatter.
# Assay: Quantitative highthroughput screen to assess conditional lethalithy of P12 Ichikawa cells grown in RPMI1640 with untreated serum (RPMI+s) (AID 1963881); further: nearly all actives have a fitted effect of over 35% in size
# Conditions: ATP luminescence, 48 h; Potency: viability; series mostly up to 45.8 µM
# Text: Assay Provider: Jason Cantor Ph.D.
# Department of Biochemistry
# University of Wisconsin-Madison, Madison, WI, USA
# Chemical screening studies have identified drug sensitivities across hundreds of cancer cell lines but most putative therapeutics fail to translate. Discovery and development of drug candidates in models that more accurately reflect nutrient levels in human blood is a major challenge. Here we performed high-throughput screens in conventional versus Human Plasma-Like Medium (HPLM) to identify compounds that were "missed" when screening using the artificial culture condition. Sets of conditional anticancer compounds spanned phases of clinical development and included non-oncology drugs were assessed. […] We also traced conditional phenotypes for several chemotherapeutics to availability of HPLM-specific metabolites and confirmed others for compounds whose reported targets are encoded by nonessential genes. Our findings establish generalizable strategies for exploiting conditional lethality in HPLM to reveal therapeutic candidates and mechanisms of action in cancer cells.
# Described herein are the results of each viability screens against three cell lines: NOMO1 (an acute myeloid leukemia cell line); P12-Ichikawa (a T-cell acute lymphoblastic leukemia); and SEM (a B-cell ALL). Each assay was screened using 3 different cell culture media: homemade human plasma-Like medium with 10% dialyzed fetal bovine serum (HPLM+ds); RPMI1640 with 10% untreated FBS and 5mM glucose (RPMI+s); and RPMI1640 with 10% dialyzed fetal bovine serum and 5 mM glucose (RPMI+ds).
# PROTOCOL TABLE (as described by Inglese J, Shamu CE and Guy RK. 2007)
# SEQUENCE No. (e.g., 1, 2, 3, etc.); […] (e.g., Cells, Incubation, Reagent, etc.); VALUE and DESCRIPTION.
# 1; Cells; 5 uL; white, solid bottom 1536-well Greiner assay plate.
# 2; Compounds; 23 nL; Kalypsis pin tool (Wako USA) equipped with a 1536-well pin head to transfer to the assay plates.
# 3; Incubation; 48 hours; 37C incubation.
# 4; Reagent; 3 uL; CellTiter Glo (Promega).
# 5; Incubation; 5 min, room temperature
# 6; Detection; Luminescence, Viewlux PerkinElmer.
# NOTES (numbers refer to Sequence numbers above)
# 1. Briefly, 5 ul of cell reagent was dispensed using a Multidrop Combi Dispenser. The NOMO1 and SEM cells were plated at 500 cells/well and the P12-Ichikawa line at 1000 cells/well.
# 2. After seeding the cells, 23 nL of MIPE 4.1 library compounds (in DMSO) were added to each plate using a Kalypsys 1536 Pintool dispenser. Bortezomib at final concentration of […] and DMSO were added to each plate as positive and negative controls respectively. For each screen, MIPE 4.1 compounds were added over an eleven-point concentration range […] in 3-fold dilutions.
# 3. Each plate was covered with a stainless steel gasketed lid to prevent evaporation and incubated for 48 hour at 37C, 95% relative humidity, and 5% CO2.
# 4-5. Three microliter CellTilter-GloTM luminescent substrate mix (Promega) reagent was added to the assay plate and incubated at room temperature for 5 min.
# 6. The luminescence signal was measured using a ViewLux (PerkinElmer) multiplate reader with a 2 second exposure time per plate. Data for each compound were normalized as percent viability such that measurements for DMSO and the empty well controls in each plate were defined as 100% and 0%, respectively.
# Potency means the concentration at half of the fitted maximal effect.
row,SMILES,Potency
1,COc1ccc2c(c1)CN(C)CC2c1ccc(Cl)c(Cl)c1 (stereo not given),inactive
2,CCOP(=O)(OCC)C(C)NC(=O)N(CCCl)N=O (stereo not given),inactive
3,C[C@]12CCC(=O)C(O)=C1CC[C@@H]1[C@H]3CCC(=O)[C@@]3(C)CC[C@@H]12,inactive
4,CC[C@@H]1[C@@H](C)O[C@@](O)([C@@H](C)[C@H](O)[C@H](C)[C@H]2OC(=O)C=CC=C[C@@H](C)[C@@H]([C@@H](C)[C@@H](O)[C@H](C)[C@@]3(O)C[C@H](O[C@H]4C[C@H](O)[C@H](O)[C@H](C)O4)[C@H](CC)[C@@H](C)O3)OC(=O)C=CC=C[C@@H]2C)C[C@H]1O[C@H]1C[C@H](O)[C@H](O)[C@H](C)O1,7430 nM (active)
5,CC(C)C[C@H](CN)CC(=O)O,inactive
6,O=C1CC[C@@]2(O)[C@H]3Cc4ccc(O)c5c4[C@@]2(CCN3CC2CC2)[C@H]1O5,inactive
7,CC(=O)N(C)c1cccc(-c2ccnc3c(C(=O)c4cccs4)cnn23)c1,inactive
8,CCOC(=O)Nc1ccc(NCc2ccc(F)cc2)cc1N,inactive
9,C[C@@H]1CC[C@H]2[C@@H](C)C(=O)O[C@@H]3O[C@@]4(C)CC[C@H]1[C@]32OO4,inactive
10,CNC(=O)c1ccc(N2C(=S)N(c3ccc(C#N)c(C(F)(F)F)c3)C(=O)C23CCC3)cc1F,inactive
11,CN(C)CCN(C)CCc1ccc(Cl)c(Cl)c1,inactive
12,C[C@]12Cc3cn[nH]c3C[C@@H]1CC[C@@H]1[C@H]2CC[C@@]2(C)[C@H]1CC[C@]2(C)O,inactive
13,O=C1C=CC[C@@H]2[C@H]3CCCN4CCC[C@@H](CN12)[C@@H]34,inactive
14,CCOC(=O)c1c(C(C#N)=CN)c2ccc(Cl)c(Cl)c2n1C,inactive
15,COc1ccc(CC2NCCc3cc(OC)c(OC)cc32)cc1OC (stereo not given),inactive
16,C#C[C@]1(O)C=C[C@@H]2[C@@H]3CCC4=CC(=O)CC[C@@H]4[C@H]3CC[C@@]21CC,inactive
17,O=c1[nH]c2ccccc2n1C1CCN(Cc2ccc(-c3[nH]c4cc5ncnc5cc4nc3-c3ccccc3)cc2)CC1,inactive
18,CC1=C(O)C(=O)C=C2C1=CC=C1[C@@]2(C)CC[C@@]2(C)[C@@H]3C[C@](C)(C(=O)O)CC[C@]3(C)CC[C@]12C,2960 nM (active)
19,CCCC[N+]1(C)[C@H]2CC(OC(=O)[C@H](CO)c3ccccc3)C[C@H]1[C@H]1O[C@H]12 (stereo not given in full),inactive
20,Cc1[nH]nc2ccc(-c3cncc(OC[C@@H](N)Cc4c[nH]c5ccccc45)c3)cc12,1480 nM (active)

row,SMILES,Potency
1,COc1ccc2c(c1)[C@]13CCCCC1C(C2)N(C)CC3 (stereo not given in full),inactive
2,Cc1cc(SCc2sc(-c3ccc(C(F)(F)F)c(F)c3)nc2C)ccc1OCC(=O)O,inactive
3,CC(=O)OCC1=C(C(=O)O)N2C(=O)[C@@H](N)[C@@H]2SC1,1480 nM (active)
4,CC(C)[C@]12O[C@@H]1[C@@H]1O[C@]13[C@]1(O[C@H]1C[C@@H]1C4=C(CC[C@@]13C)C(=O)OC4)[C@H]2O,1.5 nM (active)
5,C[C@]12CC[C@@H]3c4ccc(OC(=O)N(CCCl)CCCl)cc4CC[C@H]3[C@@H]1CC[C@@H]2OP(=O)(O)O,inactive
6,Clc1ccccc1C(c1ccccc1)(c1ccccc1)n1cccn1,inactive
7,CC(O)=C(C#N)C(=O)Nc1cc(Br)ccc1Br,inactive
8,COc1cc(C(=O)N2CC[C@@H](O)[C@@H](N)C2)cc2nc(-c3cc4ccccc4n3CC3CC3)n(C)c12,1050 nM (active)
9,C[C@](O)(COc1ccc(C#N)cc1)C(=O)Nc1ccc(C#N)c(C(F)(F)F)c1,inactive
10,C[C@@H]1C[C@@H]([C@H](O)CC2CC(=O)NC(=O)C2)C(=O)[C@@H](C)C1,264 nM (active)
11,C[C@]12CC[C@H]3[C@@H](CCC4=CC(=O)CC[C@@]43C)[C@H]1CC[C@H]2OC(=O)CCC1CCCC1,inactive
12,CN1CCN(c2ccc([N+](=O)[O-])c3no[n+]([O-])c23)CC1,inactive
13,CC(C)(C)c1cc(C=C(C#N)C#N)cc(Br)c1O,inactive
14,CC[C@H]1C=CC=CC[C@@H](C)[C@H](O)[C@@](C)(O)C(=O)[C@@H](C)[C@H](O)[C@@H](C)C(=O)[C@@H](C)[C@H](O)[C@@H](C)C=CC(=O)O[C@@H]2[C@@H](C)[C@H](CC1)O[C@]1(CC[C@H](C)[C@H](C[C@@H](C)O)O1)[C@H]2C,16600 nM (active)
15,COCC1(CO)C(=O)C2CCN1CC2 (stereo not given),16600 nM (active)
16,COc1cccc2c1[C@]13CCN(CC4CC4)[C@H](C2)[C@]1(OC)CCC(=O)C3,inactive
17,CCCC(C)(COC(N)=O)COC(=O)NC(C)C (stereo not given),inactive
18,CN(C)[C@@H]1C(=O)C(C(N)=O)=C(O)[C@@]2(O)C(=O)C3=C(O)c4c(O)cccc4[C@@](C)(O)[C@H]3C[C@@H]12,inactive
19,c1ccc(CCCN2CCN(CCOC(c3ccccc3)c3ccccc3)CC2)cc1,18700 nM (active)
20,C[C@]12CC[C@@H]3[C@@H](CCC4=CC(=O)CC[C@@H]43)[C@@H]1CC[C@@H]2OC(=O)CCc1ccccc1,inactive

# Source: PubChem BioAssay (NCATS)
